Source: ChEMBL document CHEMBL1961873, “Compounds: GSK PKIS; Assays: Nanosyn kinase panel” (2012)

target: G protein-coupled receptor kinase 6 (Homo sapiens) (UniProt P43250); conditions: at 0.1 µM
Sequence (P43250 whole entry, looked up): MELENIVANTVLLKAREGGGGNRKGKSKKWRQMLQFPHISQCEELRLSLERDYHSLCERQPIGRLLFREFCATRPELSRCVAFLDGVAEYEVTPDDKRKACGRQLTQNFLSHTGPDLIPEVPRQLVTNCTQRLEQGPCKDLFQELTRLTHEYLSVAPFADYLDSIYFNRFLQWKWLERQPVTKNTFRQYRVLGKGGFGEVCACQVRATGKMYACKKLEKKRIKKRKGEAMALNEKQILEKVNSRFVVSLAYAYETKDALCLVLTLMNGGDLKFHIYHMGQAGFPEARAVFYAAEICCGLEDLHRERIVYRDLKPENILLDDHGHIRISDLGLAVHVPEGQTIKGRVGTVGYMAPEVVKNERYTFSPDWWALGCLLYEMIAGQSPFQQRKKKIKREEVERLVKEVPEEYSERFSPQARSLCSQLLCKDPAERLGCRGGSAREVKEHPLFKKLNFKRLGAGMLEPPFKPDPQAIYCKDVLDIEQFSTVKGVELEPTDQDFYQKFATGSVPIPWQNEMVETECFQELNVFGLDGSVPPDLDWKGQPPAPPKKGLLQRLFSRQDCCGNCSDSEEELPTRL

Structure (SMILES)	inhibition
COc1ccccc1Nc1ncc(-c2ccccc2)o1	2.46%
CN(C)c1cc2c(Nc3ccc4nc(Cc5ccccc5)[nH]c4c3)ncnc2cn1	2.98%
CCn1c(-c2nonc2N)nc2c(N3CCCC3)nccc21	0.48%
CC1=C(C(=O)Nc2ccc3[nH]ncc3c2)C(c2ccc3ccccc3c2)CC(=O)N1 (stereo unspecified)	2.91%
CNC(=O)c1cncc(/C=C/c2c(Cl)cccc2Cl)c1	3.3%
Cc1ccc(NC(=O)c2ccnc(N3CCCC3)c2)cc1-c1ccc(C(=O)NCC2CC2)cc1	2.49%
NS(=O)(=O)c1ccc(N/N=C2\C(=O)Nc3ccc(C(=O)NCCc4c[nH]cn4)cc32)cc1	5.89%
O=C1NC(=O)C(N2CCc3ccccc32)=C1c1ccc(Cl)cc1	0.71%
CCn1c(-c2nonc2N)nc2c(C#CC(C)(C)O)nc(CN3CCCC3)cc21	-2.28%
COc1cc2ncn(-c3cc(OCc4ccccc4C(F)(F)F)c(C(N)=O)s3)c2cc1OC	0.88%
Nc1nc(-c2ccccn2)c(-c2ccc3ncccc3n2)s1	5.73%
O=C1NC(=O)C(c2ccccc2Cl)=C1Nc1cccc(O)c1	1.82%
O=C(Nc1n[nH]c2nc(-c3ccco3)c(Br)cc12)C1CC1	-0.71%
COc1ccc(-c2ccncc2)cc1C(N)=O	5.49%
Nc1ncnc2occ(-c3ccc(NC(=O)Nc4cc(C(F)(F)F)cc(C(F)(F)F)c4)cc3)c12	-2.78%
Cc1nn(C)c2cc(N(C)c3ccnc(Nc4cccc(S(N)(=O)=O)c4)n3)ccc12	3.92%
[O-][S+]1CCN(Cc2ccc(-c3ccc4ncnc(Nc5ccc(OCc6ccccc6)c(F)c5)c4c3)o2)CC1	3.78%

Structure (SMILES)	inhibition
Cn1cc(C=C2C(=O)Nc3cccnc32)c2ccccc21	-1.62%
CC1=C(C(=O)Nc2ccc3[nH]ncc3c2)C(c2ccc(Cl)c(Cl)c2)CC(=O)N1 (stereo unspecified)	4.25%
NC(=O)c1cccc(Nc2nccc(Nc3cccc4[nH]ncc34)n2)c1	-0.32%
CS(=O)(=O)CCNCc1ccc(-c2ccc3ncnc(Nc4ccc(OCc5cccc(F)c5)c(C(F)(F)F)c4)c3c2)o1	9.26%
Nc1nc(-c2ccc3c(c2)C(=Cc2cc(Br)c(O)c(Br)c2)C(=O)N3)cs1	0.91%
CC(=O)Nc1cccc(C#Cc2cncnc2Nc2ccc(OCc3cccc(F)c3)c(Cl)c2)n1	0.73%
Fc1cccc(COc2ccc(Nc3ncnc4sc(-c5cccs5)cc34)cc2Cl)c1	1.48%
CN1CCC(C(=O)Nc2n[nH]c3nnc(-c4ccccc4)cc23)CC1	7.16%
COc1cc2ncn(-c3cc(O[C@H](C)c4ccccc4Cl)c(C(N)=O)s3)c2cc1OC	3.78%
COc1cc2ncn(-c3cc(O[C@@H](C)c4ccccc4Cl)c(C(N)=O)s3)c2cc1OC	0.89%
NC(=O)c1ccc(-c2nc(-c3ccccn3)c(-c3ccc4c(c3)OCO4)[nH]2)cc1	0.64%
CC(C)=Cc1cccc2c1/C(=N/Nc1ccc(S(N)(=O)=O)cc1)C(=O)N2	3.06%
COC(=O)Nc1nc2cc(Oc3ccc(NC(=O)Nc4cccc(C(=O)O)c4)cc3)ccc2[nH]1	2%
N#Cc1c(NC(=O)c2cccc3ccccc23)sc2c1CCCC2	3.58%
Fc1cccc(COc2ccc(Nc3ncnc4cc(-c5ccc[nH]5)sc34)cc2Cl)c1	5%
COc1cc2c(cc1Nc1nc(N3CCc4ccccc43)c3cc[nH]c3n1)N(C(=O)CN(C)C)CC2	1.54%

target: G protein-coupled receptor kinase 6 (Homo sapiens) (UniProt P43250); conditions: at 1 µM

Structure (SMILES)	inhibition
COc1ccccc1Nc1ncc(-c2ccccc2)o1	3.95%
CN(C)c1cc2c(Nc3ccc4nc(Cc5ccccc5)[nH]c4c3)ncnc2cn1	6.85%
CCn1c(-c2nonc2N)nc2c(N3CCCC3)nccc21	2.71%
CC1=C(C(=O)Nc2ccc3[nH]ncc3c2)C(c2ccc3ccccc3c2)CC(=O)N1 (stereo unspecified)	13.5%
CNC(=O)c1cncc(/C=C/c2c(Cl)cccc2Cl)c1	4.35%
Cc1ccc(NC(=O)c2ccnc(N3CCCC3)c2)cc1-c1ccc(C(=O)NCC2CC2)cc1	0.85%
NS(=O)(=O)c1ccc(N/N=C2\C(=O)Nc3ccc(C(=O)NCCc4c[nH]cn4)cc32)cc1	9.39%
O=C1NC(=O)C(N2CCc3ccccc32)=C1c1ccc(Cl)cc1	3.31%
CCn1c(-c2nonc2N)nc2c(C#CC(C)(C)O)nc(CN3CCCC3)cc21	-0.02%
COc1cc2ncn(-c3cc(OCc4ccccc4C(F)(F)F)c(C(N)=O)s3)c2cc1OC	0.91%
Nc1nc(-c2ccccn2)c(-c2ccc3ncccc3n2)s1	1.87%
O=C1NC(=O)C(c2ccccc2Cl)=C1Nc1cccc(O)c1	2.13%
O=C(Nc1n[nH]c2nc(-c3ccco3)c(Br)cc12)C1CC1	-0.55%
COc1ccc(-c2ccncc2)cc1C(N)=O	5.53%
Nc1ncnc2occ(-c3ccc(NC(=O)Nc4cc(C(F)(F)F)cc(C(F)(F)F)c4)cc3)c12	-6.02%
Cc1nn(C)c2cc(N(C)c3ccnc(Nc4cccc(S(N)(=O)=O)c4)n3)ccc12	3.28%
[O-][S+]1CCN(Cc2ccc(-c3ccc4ncnc(Nc5ccc(OCc6ccccc6)c(F)c5)c4c3)o2)CC1	-2.01%

Structure (SMILES)	inhibition
Cn1cc(C=C2C(=O)Nc3cccnc32)c2ccccc21	6.18%
CC1=C(C(=O)Nc2ccc3[nH]ncc3c2)C(c2ccc(Cl)c(Cl)c2)CC(=O)N1 (stereo unspecified)	7.35%
NC(=O)c1cccc(Nc2nccc(Nc3cccc4[nH]ncc34)n2)c1	2.35%
CS(=O)(=O)CCNCc1ccc(-c2ccc3ncnc(Nc4ccc(OCc5cccc(F)c5)c(C(F)(F)F)c4)c3c2)o1	5.4%
Nc1nc(-c2ccc3c(c2)C(=Cc2cc(Br)c(O)c(Br)c2)C(=O)N3)cs1	10.7%
CC(=O)Nc1cccc(C#Cc2cncnc2Nc2ccc(OCc3cccc(F)c3)c(Cl)c2)n1	6.19%
Fc1cccc(COc2ccc(Nc3ncnc4sc(-c5cccs5)cc34)cc2Cl)c1	1.31%
CN1CCC(C(=O)Nc2n[nH]c3nnc(-c4ccccc4)cc23)CC1	14.5%
COc1cc2ncn(-c3cc(O[C@H](C)c4ccccc4Cl)c(C(N)=O)s3)c2cc1OC	15%
COc1cc2ncn(-c3cc(O[C@@H](C)c4ccccc4Cl)c(C(N)=O)s3)c2cc1OC	2.39%
NC(=O)c1ccc(-c2nc(-c3ccccn3)c(-c3ccc4c(c3)OCO4)[nH]2)cc1	5.54%
CC(C)=Cc1cccc2c1/C(=N/Nc1ccc(S(N)(=O)=O)cc1)C(=O)N2	8.62%
COC(=O)Nc1nc2cc(Oc3ccc(NC(=O)Nc4cccc(C(=O)O)c4)cc3)ccc2[nH]1	-0.77%
N#Cc1c(NC(=O)c2cccc3ccccc23)sc2c1CCCC2	3.47%
Fc1cccc(COc2ccc(Nc3ncnc4cc(-c5ccc[nH]5)sc34)cc2Cl)c1	2.64%
COc1cc2c(cc1Nc1nc(N3CCc4ccccc43)c3cc[nH]c3n1)N(C(=O)CN(C)C)CC2	-3.01%
